# According to PubChem BioAssay AID588342 (National Center for Advancing Translational Sciences (NCATS), 2011):
# The whole screen tested about 360,000 compounds, of which about 25,000 (6.9%) were called active. Another 9% or so got no clear call; they are omitted. The call rests on the fitted dose curve; in most records, active means well fitted inhibition curve with a large enough effect; inconclusive means small, poorly fitted or top-dose-only effect; inactive means flat fitted curve, though single readings scatter. The list comes from a sample in which actives are over-represented; it also holds similar structures and randomly drawn compounds. Where a call stands in place of a potency, no number is given.
# Molecular target: Luciferin 4-monooxygenase (Photinus pyralis) (UniProt P08659)
# Sequence (P08659 whole entry, looked up): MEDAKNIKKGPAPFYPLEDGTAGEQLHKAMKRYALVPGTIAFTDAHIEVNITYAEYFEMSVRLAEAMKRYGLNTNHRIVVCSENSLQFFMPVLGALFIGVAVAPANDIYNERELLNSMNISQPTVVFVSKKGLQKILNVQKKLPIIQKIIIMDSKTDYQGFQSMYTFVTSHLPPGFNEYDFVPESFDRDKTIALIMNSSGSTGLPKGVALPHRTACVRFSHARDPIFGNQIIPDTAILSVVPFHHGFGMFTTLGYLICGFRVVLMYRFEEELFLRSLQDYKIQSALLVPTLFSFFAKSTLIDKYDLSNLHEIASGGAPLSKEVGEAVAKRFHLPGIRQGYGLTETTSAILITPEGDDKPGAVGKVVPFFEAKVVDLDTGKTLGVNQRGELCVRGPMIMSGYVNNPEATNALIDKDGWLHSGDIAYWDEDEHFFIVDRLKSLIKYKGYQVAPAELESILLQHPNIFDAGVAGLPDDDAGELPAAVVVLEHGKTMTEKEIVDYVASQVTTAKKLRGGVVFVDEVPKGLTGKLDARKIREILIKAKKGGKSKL
# Experiment: qHTS profiling assay for firefly luciferase inhibitor/activator using purifed enzyme and Km concentrations of substrates (counterscreen for miR-21 project); further: nearly all actives have a fitted effect of over 55% in size
# Settings: purified FLuc, luminescence inhibition; series mostly up to 57.5 µM
# In short: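 Purified P. pyralis luciferase, 10 nM final, with Km-level 10 uM D-luciferin and 10 uM ATP in 50 mM Tris acetate pH 7.5, 10 mM Mg acetate, 0.01% Tween-20, 0.05% BSA; 6-point qHTS titration about 60 µM downward; luminescence read.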
# Potency means the concentration at half of the fitted maximal effect.
row,SMILES,Potency
1,Cc1cccc(Cc2c(C)nc3nc(SCc4ccccc4Cl)nn3c2C)c1,inactive
2,CCCCc1nn2c(=O)cc(COC(=O)c3ccc(NC(=O)c4ccccc4C)cc3)nc2s1,inactive
3,C#CCSc1nnc(-c2sc3ccccc3c2Cl)o1,5.36 µM (active)
4,COc1ccccc1N1CCN(C(=O)C2CCN(S(=O)(=O)c3c(C)noc3/C=C/c3ccc(C)cc3)CC2)CC1,inactive
5,O=C(O)CCn1c(O)c(C=C2N=c3ccccc3=N2)sc1=S,1.07 µM (active)
6,O=C(NCCCO)C(=O)Nc1c2c(nn1-c1ccc(F)cc1)CSC2,inactive
7,CCN(CC)C(=O)c1nc[nH]c1C(=O)N(C)Cc1ccccc1,inactive
8,COc1ccc2c(c1)CCc1c(C(=O)Nc3cc(C)ccc3O)noc1-2,inactive
9,O=C(C1CCC1)N1CCN(S(=O)(=O)c2ccc([N+](=O)[O-])cc2)CC1,inactive
10,O=C(Nc1cccc([N+](=O)[O-])c1)c1ccc2c(c1)OCO2,19 µM (active)
11,CCN(CC)c1cc(NC2CCCCC2)c2c3c(onc13)-c1ccccc1C2=O,inactive
12,Oc1ccc(-n2nnnc2SCc2c(F)cccc2Cl)cc1,inactive
13,CN1CCN(C(=O)CCc2ncc(C(F)(F)F)cc2Cl)CC1,inactive
14,Cc1ccc(NC(=O)c2ccccn2)cc1S(=O)(=O)N1CCOCC1,inactive
15,COc1ccccc1NC(=O)c1ccc(C)s1,13.5 µM (active)
16,O=C(COC(=O)c1ccc2ncsc2c1)Nc1ccc(Cl)cc1,inactive
17,CCOc1ccc(NC(=S)N2CCC(NC(=O)c3ccccc3)CC2)cc1,inactive
18,O=C(c1ccc2c(c1)N(Cc1ccccc1)C(=O)c1ccccc1S2(=O)=O)N1CCCC1,inactive
19,COc1ccccc1Nc1c2c(nc3ccc(NC(=O)/C=C/c4cc(OC)c(OC)c(OC)c4)cc13)CCCC2,inactive
20,CC(C)NC(=O)c1nn(-c2ccccc2F)nc1CO,inactive
21,Nc1cccc(S(=O)(=O)Nc2ccc(SC(F)F)cc2)c1,inactive

row,SMILES,Potency
1,COC(=O)c1ccc(NCC(=O)N2CCCCCC2)cc1,inactive
2,CCS(=O)(=O)c1cc([N+](=O)[O-])c(Sc2ccccc2N)s1,4.26 µM (active)
3,CCOc1ccc(OCC)c(NC(=O)c2c(C)nn(-c3ccccc3)c2-n2cccc2)c1,inactive
4,O=C1C=C(c2cccc(Br)c2)C[C@@H](c2ccc(F)cc2)C1,inactive
5,Cc1ccc(S(=O)(=O)Nc2nc3ccccc3nc2N2CCc3ccccc3C2)cc1,inactive
6,Cn1c(=O)c(=O)n(C)c2cc(NC(=O)c3ccccc3Br)ccc21,inactive
7,Cc1ccc(N(CC(=O)NCc2ccc(Cl)cc2)S(=O)(=O)N(C)C)cc1,inactive
8,COc1cccc(C2=CC(=O)C[C@H](c3ccc(OC)c(OC)c3)C2)c1,inactive
9,COC(=O)c1ccc(C2C(C(=O)Nc3ccccc3)=C(C)Nc3nc4ccccc4n32)cc1 (configuration not stated),inactive
10,CCOC(=O)c1c(/N=C/C2C(=O)CC(C)(C)CC2=O)sc(C)c1C,inactive
11,CCN(CC)c1ccc(C(=O)c2cnc(/N=C/N(C)C)s2)cc1,16.9 µM (active)
12,CC(=O)c1ccc(NC(=O)CSC(=S)N2CCCC2)cc1,inactive
13,COc1ccc(Cl)cc1NC(=O)CSc1nc(-c2cccs2)cc(C(F)(F)F)n1,inactive
14,Cc1ccc(C(=O)COC(=O)c2cccc(N3C(=O)c4c(C)nc5ccccc5c4C3=O)c2)cc1C,2.69 µM (active)
15,CCOC(=O)c1c(NC(=O)CSc2cn(CCNC(=O)c3cccc(C(F)(F)F)c3)c3ccccc23)sc2c1CCC2,inactive
16,CCN(CCCNC(=O)c1cc(Nc2ccc(OC)cc2)nc2ccccc12)c1cccc(C)c1,inactive
17,COc1ccc(CNC(=O)c2ccc(NS(=O)(=O)c3ccc4[nH]c(=O)[nH]c4c3)cc2)cc1OC,inactive
18,NS(=O)(=O)c1cc(C(=O)OCC(=O)NNC(=O)c2ccccc2)ccc1Cl,inactive
19,NS(=O)(=O)c1ccc(Nc2nc(-c3ccccc3)cs2)cc1,21.3 µM (active)
20,COC(=O)c1scc(S(=O)(=O)C(C)(C)C)c1-n1cccc1,inactive
21,CCOc1ccc(NC(=O)CSc2c3c(nc4ccccc24)CCCC3)cc1,inactive

row,SMILES,Potency
1,Cc1ccnc(-n2sc3ccccc3c2=O)n1,9.53 µM (active)
2,CCOc1ccc(Nc2c(S(=O)(=O)c3ccccc3)cnc3ccccc23)cc1,inactive
3,O=C(NC1CC(=O)N(c2ccc(F)cc2)C1)c1ccc(S(=O)(=O)N2CCCC2)cc1 (configuration not stated),inactive
4,O=C1COc2ccc(C(=O)CSc3ccc(Br)cc3)cc2N1,inactive
5,O=C(NCc1ccccc1Cl)c1csc2c1CCCCC2,inactive
6,CCC(=O)NC(=S)Nc1ccc(NC(=O)c2ccco2)c(Cl)c1,inactive
7,N#CC(C#N)=CN=c1ccn(Cc2ccc(Cl)cc2Cl)cc1,inactive
8,Cc1nnc(SCc2ccc(C(=O)c3ccc(Cl)cc3)o2)n1-c1ccccc1,15.1 µM (active)
9,COc1ccc(NC(=O)CN(C)C(=O)c2ccc(COc3ccccc3)o2)cc1,inactive
10,Cc1cccc(C(=O)Nc2ccc(S(=O)(=O)N3CCCCC3c3cccnc3)cc2)c1 (configuration not stated),inactive
11,O=C(Nc1ccccc1)c1ccccc1NC(=O)C(F)(F)F,inactive
12,O=C(CSc1ccccc1)Nc1cccc(S(=O)(=O)N2CCOCC2)c1,inactive
13,Cc1c(O)c(C)c2c(c1O)C(=O)C[C@@H](c1ccccc1)O2,inactive
14,CN(C)CCCN(C(=O)c1ccc(S(=O)(=O)N2CCCc3ccccc32)cc1)c1nc2ccc(F)cc2s1,inactive
15,Cc1ccc(-c2nn(CCC(=O)Nc3ccc(Cl)c(Cl)c3)c(=O)c3ccccc23)cc1,inactive
16,S=C(Nc1ccc2c(c1)OCO2)N1CCCC1,inactive
17,C/C(=N\NC(=O)c1ccoc1C)c1ccccc1O,15.1 µM (active)
18,O=C(O)c1ccc(N/N=C/c2ccc3ncccc3c2)cc1,0.675 µM (active)
19,CCOc1ccc(NC(=O)C2CCCN(C(=O)Nc3ccccc3)C2)cc1 (configuration not stated),inactive
20,COc1cccc(NC(=O)Cn2c(=O)cc(C)c3c(C)nn(-c4cccc(F)c4)c32)c1,inactive
